Screening data as filed in PubChem.
Plk1 PBD FP – Plk1 (human) PBD binding inhibition; AID 693; 0.13% of 97,000 active; P53350; inhibition, %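 (tested at about 20 µM)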; Plk1 PBD phosphopeptide binding, fluorescence polarization; in the data active = inhibition above about 34%, passing the limit was not always enough
Target sequence (P53350 whole entry, looked up): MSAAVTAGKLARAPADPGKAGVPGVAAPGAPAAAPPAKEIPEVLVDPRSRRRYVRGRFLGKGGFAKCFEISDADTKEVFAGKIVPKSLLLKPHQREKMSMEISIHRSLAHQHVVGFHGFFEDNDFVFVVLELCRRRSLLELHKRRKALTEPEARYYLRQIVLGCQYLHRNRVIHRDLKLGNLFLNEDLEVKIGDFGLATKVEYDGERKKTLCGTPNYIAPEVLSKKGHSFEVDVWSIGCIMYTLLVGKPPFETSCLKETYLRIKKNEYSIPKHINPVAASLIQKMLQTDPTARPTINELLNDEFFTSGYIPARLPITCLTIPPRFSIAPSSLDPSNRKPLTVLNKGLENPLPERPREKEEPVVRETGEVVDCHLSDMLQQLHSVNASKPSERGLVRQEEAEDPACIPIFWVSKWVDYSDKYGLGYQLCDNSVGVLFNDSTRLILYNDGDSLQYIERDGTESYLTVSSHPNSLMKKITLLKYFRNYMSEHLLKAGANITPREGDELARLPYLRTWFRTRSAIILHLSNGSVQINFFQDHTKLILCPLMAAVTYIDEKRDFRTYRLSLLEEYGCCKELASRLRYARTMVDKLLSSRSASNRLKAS
IL1B cytotox – toxic to HUVEC cells under IL-1B stimulation. HUVEC cell count loss, Hoechst imaging, IL-1B stimulated. cell count reduction, % at 2 µM. 0.41% of 94,000 active;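 active = cell count reduction more than 3 SD above the screen-wide mean, cut at about 70% in these data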;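 also: normalized per plate to untreated control cells as the no-loss baseline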
NFkB transloc inh – blocks IL-1B driven NFkB nuclear translocation in HUVEC cells. HUVEC IL-1B NFkB p65 nuclear translocation imaging. inhibition, % at 2 µM. 0.43% of 94,000 active. AID 796;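 active = inhibition above about 30% together with a positive call from visual inspection of the well image, limit read from the data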;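 also: nuclear over cytoplasmic p65 intensity ratio measured by imaging; 0% = IL-1B stimulated DMSO wells and 100% = unstimulated DMSO wells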
IL1B NFkB pot – enhances IL-1B driven NFkB nuclear translocation | HUVEC IL-1B NFkB p65 nuclear translocation imaging | activation, % at 2 µM | 0.3% of 94,000 active | AID 819;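 active = activation above 40%, about the mean plus 3 SD, also judged a hit on visual image review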;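 also: percent activation is computed from the nuclear over cytoplasmic p65 intensity ratio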
PTK2B oligo ant – Pyk2 (human) oligomerization antagonism; Q14289; Q293 cells, Pyk2 FERM NanoBiT luminescence; hits give low values; z-score (the deposit names both 25 µM and 10 µM); 0.83% of 99,000 active;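 active = Z-score of -3 or lower, scaled per plate to the spread of control and sample wells; inactive = z-score above -3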;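 also: negative z-score means lost luminescence so less FERM oligomerization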
PLK1 inh – blocks human PLK1 kinase activity | 0.53% of 97,000 active | inhibition, % at 10 µM | AID 619 | P53350 | recombinant PLK1 kinase, TR-FRET peptide phosphorylation;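 active = inhibition of 50% or more in the single-concentration screen; inactive = inhibition below 50%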;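 also: 0% = DMSO max control and 100% = H-89 dihydrochloride min control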
Numbers without * were called inactive; . = not tested or not shown. This is a sample that favours compounds with a hit; in the whole collection about 2.2% have one here.

SMILES	Plk1 PBD FP	IL1B cytotox	NFkB transloc inh	IL1B NFkB pot	PTK2B oligo ant	PLK1 inh
Cc1ccc(C)c(C(=O)COC(=O)c2ccccc2N2C(=O)C3C4CCC(C4)C3C2=O)c1 (configuration not stated)	6	-21	-10	10	-1.3	-7
CC1CN(S(=O)(=O)N(C)C)CCN1S(=O)(=O)N(C)C (configuration not stated)	0	88*	-2	2	0.56	-6
O=C(Nc1ccc2c(c1)OCCO2)C1c2ccccc2C(=O)N2CCc3ccccc3C12 (configuration not stated)	-1	8	-3	3	.	-10
COC(=O)CNC(=O)/C=C/c1ccc(OC)cc1	-2	-6	0	0	0.31	-13
COc1ccc(OC)c(N(CC(=O)Nc2cccnc2)S(=O)(=O)c2ccc(OC)c(OC)c2)c1	-28	90*	91*	-91	-0.24	1
CCC1CCCCN1CCNC(=O)CCS(=O)(=O)c1ccc(Br)cc1 (configuration not stated)	-31	.	.	.	-0.56	-11
Cc1csc(Sc2ccc([N+](=O)[O-])cc2C(=O)OCC(=O)NC(=O)NC(C)(C)C)n1	-32	-16	-3	3	-1.1	-5
COc1ccccc1N1CCN(C(=O)c2cc3n(n2)C(C(F)(F)F)CC(c2ccco2)N3)CC1 (configuration not stated)	.	.	.	.	0.35	.
CCOC(=O)c1sc(NC(=O)CCN2C(=O)c3cccc([N+](=O)[O-])c3C2=O)c(C(=O)OCC)c1C	3	-3	-12	12	-0.17	-3
O=C1CC(C(=O)Nc2ccccc2)C2(CCCCC2)O1 (configuration not stated)	-1	7	-9	9	0.28	-12
COCCNC(=O)c1ccc(CS(=O)(=O)c2ccc(OC)cc2)o1	22	12	-2	2	.	-10
CC1CCCC(C)N1C(=O)c1cccc2c1-c1ccccc1/C2=N/O (configuration not stated)	13	4	9	-9	-3.3*	-8
CCNS(=O)(=O)c1ccc(OC)c(C)c1	-3	83*	63*	-63	-0.3	-6
COc1cc(/C=N/N(C)c2ccccc2)ccc1O	0	3	1	-1	-3*	-13
O=C(NCc1ccccn1)C1CCC(=O)N1C1CCCCC1 (configuration not stated)	-37	-13	-6	6	.	-16
O=C(CCNS(=O)(=O)c1cccs1)N1CCc2ccccc2C1	-8	-4	99*	-99	0.53	-11
O=C(c1cc2n(n1)C(C(F)(F)F)CC(c1ccco1)N2)N1CCc2ccccc2C1 (configuration not stated)	-9	75*	11	-11	-0.77	-15
CC1=NN(C(=O)Cc2ccc([N+](=O)[O-])cc2)C(O)(c2ccccc2)C1 (configuration not stated)	5	7	0	0	0.43	0
COc1ccc(OC)c(CNCCNC(=O)c2ccco2)c1	20	-11	2	-2	.	-11
CC(=O)C1=C(C)Nc2ncnn2C1c1ccccc1OCc1ccccc1 (configuration not stated)	-6	60	-8	8	-3.1*	2
CC(C)(C)C(=O)NC1CCN(S(=O)(=O)c2ccc(C(F)(F)F)cc2)CC1	9	-146	-23	23	1.7	-4
CCOC(=O)c1nn(-c2ccccc2F)c(-c2ccccc2)c1C(=O)c1ccccc1	-10	2	-10	10	-4*	-1
COC(=O)c1cccc(NC(=O)NC23CC4CC(CC(C4)C2)C3)c1	16	1	-12	12	-1.8	-4
CN(c1ccccc1C(=O)Nc1ccc(S(=O)(=O)N2CCCCC2)cc1)S(C)(=O)=O	-13	94*	99*	-99	-0.45	-8
COCCn1nnnc1C(c1ccc(OC)cc1)N1CCN(c2ccccc2F)CC1 (configuration not stated)	-2	-6	7	-7	-3.5*	-13
SMILES	Plk1 PBD FP	IL1B cytotox	NFkB transloc inh	IL1B NFkB pot	PTK2B oligo ant	PLK1 inh
COc1ccc(C2CC(=O)C=C(NCCC(C)C)C2)cc1 (configuration not stated)	5	-9	-52	52*	0.29	-1
Cc1ccc(C(=O)/C=C/c2ccc3c(c2)OCO3)o1	-33	-24	-7	7	0.37	64*
Cc1ccc(C)c(/C(O)=C2/C(=O)C(=O)N(CCN3CCOCC3)C2c2ccc(C)o2)c1 (configuration not stated)	-17	-6	-107	107*	-0.3	-5
CCN=c1scc(C)n1/N=C/c1ccc(O)c(O)c1O	-9	18	10	-10	-1.1	55*
c1ccc(OCCSc2nnnn2-c2ccccc2)cc1	3	-10	-1	1	-2.4	2
O=C(OCc1c(Cl)cccc1Cl)c1cccnc1	8	-2	-12	12	1.2	-15
Cc1ccccc1-c1nc(CS(=O)CC(=O)NCCN2CCOCC2)c(C)o1 (configuration not stated)	-24	0	-19	19	.	0
